Measurements from PubChem BioAssay AID686979 (National Center for Advancing Translational Sciences (NCATS), 2013).
Among all 420,000 compounds or so, about 50,000 (12%) were called active. Another 26% or so got no clear call; they are omitted. What follows is part of a selection rich in actives, with near analogues and random picks from the rest. A number with no mark means an inactive call. Calls come from the whole dose curve; as a rule, active = well fitted inhibition curve with a large enough effect; inconclusive = small, poorly fitted or top-dose-only effect; inactive = flat fitted curve, though single readings scatter.

test: qHTS for Inhibitors of human tyrosyl-DNA phosphodiesterase 1 (TDP1): qHTS in cells in presence of CPT; details: chicken DT40 Tdp1-/-;hTDP1 cells + 20 nM CPT, ATP luminescence, 48 h; series mostly up to 46.2 µM; activity change, negative = growth inhibition: at the top concentration; note: nearly all actives have a fitted effect of over 55% in size
Text: Human tyrosyl-DNA phosphodiesterase 1 (TDP1) is a novel repair gene, and we propose to use it as a new target for anticancer drug development. TDP1 is not an essential protein, but under treatment with topoisomerase I poison (camptothecin: CPT), TDP1 works as a critical factor for cell survival. To directly identify novel TDP1 inhibitors active in a cellular environment, we have knocked-out the Tdp1 gene in chicken DT40 cells (Tdp1-/-) and generated a complemented counterpart cells that contains a stable transfection of the human TDP1 gene (Tdp1-/-;hTDP1 cells). For the primary screen, Tdp1-/-;hTDP1 cells will be exposed to small molecules in the presence or absence of CPT, and their growth kinetics will be evaluated after 48 hours by measuring ATP activity. […] The hit compounds will then be evaluated in the presence or absence of CPT using Tdp1-/- cells. […] In tertiary assays, biochemical gel-based assays will be used to assess whether the hit compounds specifically target TDP1. To this end, we have screened this cell line against the MLSMR in two primary screens. In one screen we add CPT and in the other we screen in the absence of CPT; this AID represents the screen where CPT was present. NIH Chemical Genomics Center [NCGC] NIH Molecular Libraries Probe Centers Network [MLPCN] MLPCN Grant: MH095538 Assay Submitter (PI): Yves Pommier, NCI
DT40-hTDP1 cells with 20 nM Camptothecin (add 20 microL of 1 mM CPT stock in 1 L of cell culture medium) were dispensed at 400 cells/5microL/well in tissue culture treated 1536-well white wall/solid bottom assay plates (Greiner Bio-One North America, NC, U.S.A.) using a Multidrop Combi 8 channel dispenser (Thermo Fisher, Waltham, MA, USA). 23 nL compounds and controls were transferred using the pin tool (Kalypsys, San Diego, CA, USA) to the assay plates. The assay plates were then incubated at 37 masculineC for a minimum 48 hr. Three microL of Cell Titer Glo solution was added to the plates and incubated at RT in dark for 30 min. Luminescence was read using ViewLux (Perkin Elmer) with 1 sec exposure slow speed, high gain and 2x binning.
% is set by controls: 0 for no effect and ±100 for the full control effect; potency is the fitted concentration of half-maximal effect.

SMILES	activity change, negative = growth inhibition	Potency
CCOC(=O)c1cc(NC(=O)c2cccnc2)ccn1	1.21%	
CN(CC(=O)Nc1ccc(Cl)cc1)C(=O)CNC(=O)c1ccc2ccccc2c1	15.8%	
CCC(=O)Nc1nc(OC)cc(OC)n1	-1.67%	
COc1ccc(OC)c(C(=O)c2ccc(C(=O)O)cc2)c1	-7.43%	
O=C1C(=O)N(CCCN2CCOCC2)C(c2ccc([N+](=O)[O-])cc2)/C1=C(\O)c1ccc2c(c1)OCCO2 (stereo unspecified)	-2.39%	
COC(C/C=C/C(=O)[C@@H](C)OCc1ccccc1)OC		18.4 µM (active)
O=C(NCCc1ccc(Cl)cc1)c1cccc(N2CCCC2=O)c1	-22.3%	
CCC(=O)N(Cc1cc2cc(OC)ccc2[nH]c1=O)c1ccccc1C	-12.5%	
COc1cccc(/C=C2\SC(=S)N(CCCC(=O)N3CCOCC3)C2=O)c1		18.4 µM (active)
CC1CC(=S)Nc2ccccc2N1Cc1ccccc1 (stereo unspecified)	-2.65%	
CN(C(=O)c1cccc(NC(=O)Cc2ccc(NC(=O)C3CCCN(C(=O)C4CC4)C3)cc2)c1)C1CC1 (stereo unspecified)	-11.9%	
CCS(=O)(=O)N1CCC(N2CCN(c3ccccc3)CC2)CC1	3.97%	
CCOCCCNC(=O)C(NC(=O)Cc1c[nH]c2ccccc12)c1ccc(OC)cc1 (stereo unspecified)	2.87%	
Nc1[nH]c(C(=O)c2ccccc2)c(-c2ccc(Br)cc2)c1C(=O)NC1CC1	-9.96%	
N#Cc1cccc(OC(=O)c2ccc3c(=O)n4c(nc3c2)CCC4)c1	-29.3%	
N#Cc1cccc(Nc2c3c(nc4ccccc24)CCCC3)c1		18.4 µM (active)
COc1ccc(NC(=O)COC(=O)Cn2c(C)nc3ccccc32)cc1OC	-1.04%	
Cn1c2ccccc2c2cc(/C=C(\NC(=O)c3ccccc3)C(=O)NCC(=O)O)ccc21	7.78%	
Cc1ccc2nc(CNC(=O)c3ccccc3)[nH]c2c1	9.98%	
CCOC(CNC(=O)C1CCN(S(=O)(=O)c2ccc3nc4c(c(C(=O)O)c3c2)CC(C)CC4)CC1)OCC (stereo unspecified)	5.36%	
CCC(=O)Nc1ccc2c(c1)nc(CCN1CCN(c3ccccn3)CC1)n2C	11.1%	
O=C1CC(Sc2ncn[nH]2)C(=O)N1c1ccccc1 (stereo unspecified)		8.2 µM (active)
Cc1ccc(S(=O)(=O)N2CCC3(CC2)OCCO3)c(C)c1	-0.485%	
O=C(Oc1cccnc1)c1cc2ccccc2oc1=O	-3.36%	
C/C=C/C(=O)OCc1csc(CC(=O)Nc2ccccc2C)n1	-11.6%	
COc1cc(N=Cc2c(O)[nH]c3ccccc23)cc(OC)c1OC		20.6 µM (active)

SMILES	activity change, negative = growth inhibition	Potency
O=C(Nc1ccccc1C(F)(F)F)c1nc(S(=O)(=O)Cc2ccccc2F)ncc1Cl		0.562 µM (active)
Cc1occc1-c1nnc(SCC(=O)NC2(C#N)CCCC2)n1C	-10.5%	
O=C(NCc1ccccc1)C1CCCN(c2nc3ccsc3c(=O)s2)C1 (stereo unspecified)		inactive
CNc1ccc(-c2nc(-c3ccccc3C)no2)cc1[N+](=O)[O-]	-4.91%	
COc1ccc(Br)cc1C1CC(=O)Nc2c1c(C)nn2-c1nc(C)cc(C)n1 (stereo unspecified)		16.4 µM (active)
Cc1ccc2c(c1)NC(=O)[C@@]1(C)[C@@H](c3ccccc3)[C@H]3COc4ccc(Cl)cc4[C@@H]3N1C2=O		25.9 µM (active)
CNC(=O)/C(C#N)=C/c1c(F)cccc1Cl		11.6 µM (active)
Oc1ccc(Cl)c2c1CCC2	-11.1%	
O=S(=O)(NCCc1ccncc1)c1ccccc1	-7.23%	
N/C(Cc1ccc([N+](=O)[O-])cc1)=N\OC(=O)C1CCCCC1		inactive
CC(C)C[C@H](NC(=O)C1CCC(CNC(=O)[C@@H]2CCCN2C(=O)OC(C)(C)C)CC1)C(=O)O (stereo partly specified)	29.8%	
CC(=O)c1ccc(N2CCN(C(=O)C3CCN(S(=O)(=O)c4ccc5c(c4)CC(C)N5C(=O)C4CC4)CC3)CC2)cc1 (stereo unspecified)		11.6 µM (active)
COc1ccc(-c2c(C)nn3c(N4CCC(C(=O)N5CCCCC5)CC4)cc(C)nc23)cc1OC	-7.26%	
Cc1ccc(S(=O)(=O)c2cc3c(=O)n4cccc(C)c4nc3n(CCc3ccccc3)c2=N)cc1C	0.286%	
COc1ccc(NC(=O)C[C@H]2C(=O)N(CCc3ccccc3)C[C@@H]2C)cc1	-20.8%	
Cc1ccc(Cl)cc1NC(=O)C1CCCN(c2cnccn2)C1 (stereo unspecified)	-25.9%	
CN(Cc1ccccc1)C(=O)COC(=O)c1ccccc1Nc1ccccc1	-0.608%	
Cc1ccc(C2SCC(=O)N2c2ccccc2)cc1 (stereo unspecified)	10.6%	
CC(C)[C@@H](C(=O)O)N(Cc1cccc(CN([C@H](C(=O)O)C(C)C)S(C)(=O)=O)c1)S(C)(=O)=O	-12.6%	
COCCn1c(N)c(NCc2ccccc2)c(=O)[nH]c1=O	-27.3%	
Cn1ncc([N+](=O)[O-])c1C(=O)Nc1cc(Cl)ccc1Cl	13.4%	
O=C(NNS(=O)(=O)c1ccc(F)cc1)c1cnccn1	13.9%	
Cc1ccc(NC(=O)C(C)Sc2nnc(C3CC3)n2C2CC2)cc1S(=O)(=O)N1CCOCC1 (stereo unspecified)	-20.8%	
COc1ccccc1/C=N\Nc1cc(C)nc(-n2nc(C)cc2C)n1		6.51 µM (active)
Cc1noc(C)c1C(=O)NCC1COc2ccccc2O1 (stereo unspecified)	-23.6%	
